Source: PubChem BioAssay (National Center for Advancing Translational Sciences (NCATS))
DT40 TDP1 no CPT: qHTS for Inhibitors of human tyrosyl-DNA phosphodiesterase 1 (TDP1): qHTS in cells in absence of CPT; 420,000 compounds, 15% hits; DT40 Tdp1-/- hTDP1 cells, no CPT, ATP luminescence, 48 h; Potency, µM (top dose mostly 46.2 µM), for inactives: at the highest dose activity change, negative = growth inhibition, usual class: inhibitors; AID 686978, 2013; further: potency means the concentration at half of the fitted maximal effect; on the % scale 0 is the no-effect control and ±100 the full control effect; nearly all actives have a fitted effect of over 55% in size
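Compound effects on proliferation are scored in DT40 Tdp1-/-;hTDP1 cells in the absence of CPT. ATP levels (CellTiter-Glo luminescence) are recorded after a ≥48 hr, 37 °C incubation.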
MCF10A rereplic: induces DNA re-replication in MCF 10a normal breast cells; MCF 10A DNA re-replication, Hoechst nuclear intensity, 48 h; Potency, µM (series often up to 46.1 µM), inactives show at the top dose activity, positive = re-replication, actives largely listed as activators; 350,000 compounds, 2.9% hits; AID 624296; further: potency means the concentration at half of the fitted maximal effect; % of control where 0% means no effect; nearly all actives have a fitted effect of over 50% in size
IL-1B inflam inh: inhibitors of inflammasome signaling (IL-1 beta secretion); activity change, % at 57.5 µM; AID 743279; THP-1 LPS/ATP IL-1B secretion, AlphaLISA, 16 h; active compounds read low; 360,000 compounds, 4.7% hits; in the data active means activity change below about -50%; inconclusive means mostly about -30% to -49%; further: on the % scale 0 is the no-effect control and ±100 the full control effect
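Secreted IL-1B measured by AlphaLISA bead assay after 16 h compound exposure of THP-1 cells; compounds (final up to 57.5 uM) added 1 h before LPS (250 ng/mL) and ATP (1.25 mM) stimulation; lower signal means less secretion.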
TDP1 cell CPT: DT40-hTDP1 cell growth loss with CPT. chicken DT40 Tdp1-/-;hTDP1 cells + 20 nM CPT, ATP luminescence, 48 h. 420,000 compounds, 12% hits. Potency, µM (doses to about 46.2 µM), without a hit: at the highest dose activity change, negative = growth inhibition, actives largely listed as inhibitors; further: potency means the concentration at half of the fitted maximal effect; on the % scale 0 is the no-effect control and ±100 the full control effect; nearly all actives have a fitted effect of over 55% in size
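Chicken DT40 Tdp1-/- cells complemented with human TDP1, 400 cells/well, exposed to compounds plus 20 nM camptothecin for at least 48 h at 37 C; viability read as ATP content by CellTiter-Glo luminescence.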
Chronic BCR inh: blocks chronic active B-cell receptor signaling | Potency, µM (highest dose often 46.1 µM), inactives show top-dose activity change, negative = inhibition, actives largely listed as inhibitors | AID 493014 | ABC-DLBCL IkBa-CBG/CBR reporter, luminescence ratio, 4 h | 340,000 compounds, 0.05% hits; active means well fitted inhibition curve with a large enough effect in the signal ratio, with a control signal flat, not every such curve was filed as active; inconclusive means small, poorly fitted or top-dose-only effect, or effect the other way, or a change in a side signal; the % refers to the signal ratio;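 further: potency means the concentration at half of the fitted maximal effect; plate controls were basal doxycycline-induced cells for no effect and cells given 10 µM MG132 for full effect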
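Compounds up to 46 uM were incubated four hours with TMD8 cells whose green CBG68 luciferase is fused to IkappaBalpha; red CBR luminescence normalised the signal, and concentration-effect curves were fitted to fusion, red and ratio data.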
SW480 rerep: DNA re-replication induction in SW480 cells; SW480 DNA re-replication, Hoechst DNA content imaging, 48 h; Potency, µM (series often up to 46.1 µM), inactives show at the highest dose re-replication activation, most hits filed as activators; 340,000 compounds, 1.8% hits; further: potency means the concentration at half of the fitted maximal effect; % of control where 0% means no effect; nearly all actives have a fitted effect of over 55% in size
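Cells (250 per well) received 23 nL compound or DMSO by pin tool and were kept 48 hr at 37 C, 5% CO2. Nuclei were then stained with Hoechst for 40 min and scanned for DNA content.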
Active calls of the source: *; ? = inconclusive; / = not tested or not shown; [ ] = another dose, or the depositor's remark. Shown are actives, neighbours in structure and some others; about 19% of the full set was active somewhere. Unless noted, the call rests on the fitted dose curve; in most records, active means well fitted curve in the direction sought with a large enough effect; inconclusive means small, poorly fitted or top-dose-only effect, or another doubt; inactive means no such curve, though single readings can be large; an effect the other way counts as inactive or inconclusive.

SMILES | DT40 TDP1 no CPT | MCF10A rereplic | IL-1B inflam inh | TDP1 cell CPT | Chronic BCR inh | SW480 rerep
CSc1ncnc2c1ncn2CCCNCC(c1ccccc1)c1ccccc1 | 26µM* | / | -3 | ? | / | /
O=C(C[C@H]1C[C@@H]2c3cc(NC(=O)c4cccnc4)ccc3O[C@@H]2[C@H](CO)O1)NCc1ccncc1 | -16% | / | 7 | 2% | / | /
Cc1ccc(NC(=O)COCC(=O)Nc2ccc(C)cc2)cc1 | -3% | 13% | -8 | -7% | -16% | 7%
CC(C#N)(Cc1ccccc1)Nc1ccccc1 (configuration not stated) | -17% | 1% | 8 | 1% | / | -2%
O=C(CCc1nc(-c2ccc(F)cc2)no1)Nc1cccc(C(=O)NC2CC2)c1 | 16µM* | 13% | 18 | ? | -15% | 6%
CC1=C(C(N)=O)C(c2cccc(C)c2)n2nc(-c3ccc(Cl)cc3)nc2N1 (configuration not stated) | ? | / | / | 21µM* | ? | /
O=C(C[C@@H]1C/C=C\C[C@H](NC(=O)OCC2c3ccccc3-c3ccccc32)C(=O)OC[C@H]2CCCN2C1=O)NCCO | ? | -28% | 9 | ? | -1% | 13%
CCn1c(=NC(=O)c2cccc(N3C(=O)CCC3=O)c2)sc2c(OC)ccc(OC)c21 | 18µM* | -4% | 1 | -25% | ? | -8%
CC(C)NC(=O)C1C(c2ccc(C(F)(F)F)cc2)=Nc2ccccc2N1C(=O)c1cc2ccccc2[nH]1 (configuration not stated) | ? | / | 0 | ? | / | /
NC1=NC(=Nc2ccc(S(N)(=O)=O)cc2)c2ccccc21 | -7% | 0% | -27 | -18% | 1% | -2%
Cc1cccc(C)c1-n1nnnc1C(c1ccnc2ccccc12)N1CCN(c2ccccc2F)CC1 (configuration not stated) | ? | / | 23 | ? | / | /
C#CCOc1ccc(/C=C2/C(=O)ON=C2C)cc1Br | 26µM* | ? | -27 | 23µM* | -4% | 19%
CC(C)(C)c1ccc(C(=O)N2CCN(CCNC(=O)C(=O)NCc3ccc(Cl)cc3)CC2)cc1 | 21µM* | ? | -67* | 15µM* | -2% | ?
Cc1ccc(CC(=O)NC2CCN(Cc3ccccc3)CC2)cc1 | -14% | ? | 5 | -8% | 2% | ?
COc1ccc(N2C(=S)N(C(=O)c3ccccc3)C(=Nc3ccccc3)C2=Nc2ccccc2)cc1 | 18µM* | 3% | -3 | ? | / | ?
CCOC(=O)CSc1nc(C(C)(C)C)nc2ccccc12 | ? | ? | -16 | -21% | -2% | -8%
CC(NC(=O)c1ccc2c(c1)OCO2)C(c1cccs1)N1CCN(c2ccccc2)CC1 (configuration not stated) | 18µM* | 0% | -25 | ? | -4% | ?
COc1cccc(OC)c1OCCCN1CCC(Cc2ccccc2)CC1 | ? | 13% | -65* | ? | 0% | -3%
Cc1nc2ccccc2c2oc(C(=O)N3CCc4ccccc4C3)cc12 | 16µM* | 5% | -1 | 23µM* | ? | -2%
Cc1ccc(-c2[nH]ncc2/C=N/n2c(COc3ccccc3C)nc3ccccc3c2=O)cc1 | 16µM* | 5.8µM* | -99* | 21µM* | 1% | ?
Cc1ccccc1-c1cnc(C(O)c2cc(Cl)cc(Cl)c2)[nH]1 (configuration not stated) | ? | / | -24 | ? | / | /
COc1cccc(/C=N/n2c(N)c(S(=O)(=O)c3cccs3)c3nc4ccccc4nc32)c1OC | 5.8µM* | 3.7µM* | 101 | 7.3µM* | 9% | 12µM*
COc1ccc(C(O)c2nc(-c3cnn(C)c3)cs2)cc1 (configuration not stated) | ? | / | 16 | ? | / | /
COc1cccc(CN(C(=O)c2oc3ccccc3c2C)C2CCS(=O)(=O)C2)c1 (configuration not stated) | 21µM* | / | / | ? | / | /
CN(Cc1ccccc1F)c1cc2c(c3c1ccn3C)C1CCC2C1 (configuration not stated) | 23µM* | / | 0 | ? | / | /
SMILES | DT40 TDP1 no CPT | MCF10A rereplic | IL-1B inflam inh | TDP1 cell CPT | Chronic BCR inh | SW480 rerep
OC(CNCc1ccccc1)(c1ccc(F)cc1)c1ccc(F)cc1 | 18µM* | ? | ? | ? | ? | 16%
C=CCc1cccc(/C=N/NC(=O)CCCNc2ccc(C)cc2)c1O | 21µM* | ? | 37 | -88% | -1% | ?
CCC1CCCCN1CCN1C(=O)C2C(C(=O)Nc3cccc(OC)c3)C3C=CC2(O3)C1C(=O)NC1CCCCC1 (configuration not stated) | 4% | ? | ? | -6% | -5% | -16%
CCOC(=O)[C@]12CCCC=C1N(Cc1ccccc1)C(=O)[C@H](CC(=O)NCc1cccc3ccccc13)C2 | -30% | / | -22 | 18µM* | / | /
Cc1cn(C2CC(OC(=O)C(C)C)C(CO)O2)c(=O)[nH]c1=O (configuration not stated) | 5% | 4% | 18 | -2% | ? | -43%
O=C(CSc1nc(=O)[nH]c2c1CCCC2)Nc1ccccc1C(F)(F)F | ? | / | / | ? | -16% | /
O=C(c1cnn(-c2nccc(-c3ccccc3F)n2)c1C1CC1)N1CCN(CCO)CC1 | -10% | / | / | 19%[9.04 µM] | / | /
Cc1cccc(NS(=O)(=O)c2ccc(C(=O)NCC(c3ccco3)N(C)C)cc2)c1C (configuration not stated) | ? | 15% | -10 | ? | 2% | -1%
COc1ccc(N2CC(c3nc(-c4ccccc4C)no3)CC2=O)cc1Cl (configuration not stated) | -22% | / | / | -22% | / | /
Cc1ccc(S(=O)(=O)CCC(=O)Nc2sccc2C#N)cc1 | 21µM* | 8% | 15 | ? | -1% | 10%
Cc1[nH]c2ccccc2c1/C=N/NC(=O)c1cc(-c2cccs2)[nH]n1 | 21µM* | ? | ? | ? | -3% | -8%
CCCCCCCCN1C(=O)[C@H](CC(=O)NCc2cccs2)C[C@@]2(C(=O)OC)CC(C)(C)CC=C12 | 8.2µM* | / | ? | 15µM* | / | /
Cc1ccc(-n2[nH]c(C)c(/C=N/NC(=O)c3ccc(O)cc3O)c2=O)cc1 | 5.2µM* | 2% | 220 | 12µM* | ? | 8.2µM*
O=C1C(=Cc2cccn2-c2ccc(O)cc2)C(=O)c2ccccc21 | 3% | -5% | 0 | ? | ? | -5%
COc1ccc(S(=O)(=O)Nc2ccc3oc(C)c(C(=O)O)c3c2)cc1 | -1% | -2% | 10 | 4% | 16% | 14%
O=C(CN1C(=O)NC2(CCCCC2)C1=O)Nc1ccc(F)cc1 | 7% | 1% | 25 | 4% | ? | 5%
CC(C)CN(C[C@@H](O)[C@H](Cc1ccccc1)NC(=O)O[C@H]1CO[C@H]2OCC[C@H]21)S(=O)(=O)c1ccc(N)cc1 | ? | -2% | / | -6% | / | ?
O=C(Nc1ccc(F)cc1)C(c1ccnc2ccccc12)N1CCN(C(=O)c2ccco2)CC1 (configuration not stated) | -10% | / | -7 | 9% | / | /
Cn1c(NCc2ccco2)nc2c1c(=O)n(Cc1ccc(Br)cc1)c(=O)n2C | ? | -6% | -11 | ? | 5% | 1%
CCc1nc2c(OCC(=O)c3ccc(F)cc3)cccn2c1N(C)C(=O)COc1ccccc1 | 21µM* | / | -15 | ? | / | /
COc1ccc(CC(=O)n2nc(-c3ccc(Cl)cc3)nc2NCc2ccco2)cc1 | 18µM* | ? | 15 | ? | -6% | ?
